Data from PubChem BioAssay AID1159580 (chemical genetic matrix, 2015).
The campaign covered roughly 5,500 compounds. About 2,000 (36%) were called active. About 18% were inconclusive and are not listed. No stated cut-off is given here; in the data, active means normalized growth mostly below about 0.91 (no sharp cut-off); inconclusive means no clear call, values can overlap the other calls; inactive means mostly above about 0.92. The list shows a part of the results.

Test: chemical genetic growth profiling, strain panel (AID 1159580);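 further: tested at 20 µM; growth read once vehicle control cultures reached saturation at 30 °C; 1 = growth at the plate median or of vehicle wells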
Conditions: growth OD

Measured: normalized growth

COc1c(C2COc3cc4c(cc3C2=O)CC(O)C(C)(C)O4)ccc2c1CCC(C)(C)O2 (configuration not stated)
inactive: S. cerevisiae deletion strains, locus YBR021W, strain FUR4, stronger effect = lower value 0.992 | S. cerevisiae deletion strains, locus YBR229C, strain ROT2, stronger effect = lower value 1.01 | S. cerevisiae deletion strains, locus YCL029C, strain bik1, stronger effect = lower value 1.01 | S. cerevisiae deletion strains, locus YDL035C, strain GPR1, stronger effect = lower value 1.02 | S. cerevisiae deletion strains, locus YDL074C, strain BRE1, stronger effect = lower value 1.05 | S. cerevisiae deletion strains, locus YDL101C, strain DUN1, stronger effect = lower value 1.02 | S. cerevisiae deletion strains, locus YDL134C, strain PPH21, stronger effect = lower value 1.05 | S. cerevisiae deletion strains, locus YDL185W, strain tfp1, stronger effect = lower value 1.05 | S. cerevisiae deletion strains, locus YDL192W, strain arf1, stronger effect = lower value 1.01 | S. cerevisiae deletion strains, locus YDR101C, strain arx1, stronger effect = lower value 0.982 | S. cerevisiae deletion strains, locus YDR162C, strain NBP2, stronger effect = lower value 1.02 | S. cerevisiae deletion strains, locus YDR318W, strain mcm21, stronger effect = lower value 1.01 | S. cerevisiae deletion strains, locus YDR388W, stronger effect = lower value 1.03 | S. cerevisiae deletion strains, locus YDR502C, strain sam2, stronger effect = lower value 1.04 | S. cerevisiae deletion strains, locus YEL061C, strain CIN8, stronger effect = lower value 1.01 | S. cerevisiae deletion strains, locus YER110C, stronger effect = lower value 1.02 | S. cerevisiae deletion strains, locus YER155C, strain BEM2, stronger effect = lower value 1.02 | S. cerevisiae deletion strains, locus YER167W, strain BCK2, stronger effect = lower value 1.01 | S. cerevisiae deletion strains, locus YGL078C, strain dbp3, stronger effect = lower value 1.02 | S. cerevisiae deletion strains, locus YGL086W, strain mad1, stronger effect = lower value 1.01 | S. cerevisiae deletion strains, locus YGL248W, strain PDE1, stronger effect = lower value 1.06 | S. cerevisiae deletion strains, locus YGR078C, strain PAC10, stronger effect = lower value 1.02 | S. cerevisiae deletion strains, locus YGR135W, strain pre9, stronger effect = lower value 1.07 | S. cerevisiae deletion strains, locus YGR252W, strain gcn5, stronger effect = lower value 1.04 | S. cerevisiae deletion strains, locus YHR030C, strain SLT2, stronger effect = lower value 1.01 | S. cerevisiae deletion strains, locus YHR079C, strain IRE1 (second series), stronger effect = lower value 1.02 | S. cerevisiae deletion strains, locus YHR094C, strain hxt1, stronger effect = lower value 1 | S. cerevisiae deletion strains, locus YHR129C, strain ARP1, stronger effect = lower value 1.02 | S. cerevisiae deletion strains, locus YHR200W, strain rpn10, stronger effect = lower value 1.03 | S. cerevisiae deletion strains, locus YIL066C, strain RNR3, stronger effect = lower value 1.04 | S. cerevisiae deletion strains, locus YIL073C, strain SPO22, stronger effect = lower value 1.08 | S. cerevisiae deletion strains, locus YIL125W, strain kgd1, stronger effect = lower value 1.01 | S. cerevisiae deletion strains, locus YIR030C, strain dcg1, stronger effect = lower value 1.03 | S. cerevisiae deletion strains, locus YJL095W, strain BCK1, stronger effect = lower value 1.05 | S. cerevisiae deletion strains, locus YJL134W, strain LCB3, stronger effect = lower value 0.995 | S. cerevisiae deletion strains, locus YJL168C, strain set2, stronger effect = lower value 1.03 | S. cerevisiae deletion strains, locus YJL187C, strain SWE1 (second series), stronger effect = lower value 1.04 | S. cerevisiae deletion strains, locus YJR043C, strain POL32, stronger effect = lower value 1.01 | S. cerevisiae deletion strains, locus YKL009W, strain mrt4, stronger effect = lower value 1.01 | S. cerevisiae deletion strains, locus YKL068W, stronger effect = lower value 1.01 | S. cerevisiae deletion strains, locus YKL085W, strain MDH1 (second series), stronger effect = lower value 1.01 | S. cerevisiae deletion strains, locus YKL085W, strain MDH1, stronger effect = lower value 1.01 | S. cerevisiae deletion strains, locus YKL190W, strain CNB1, stronger effect = lower value 1.01 | S. cerevisiae deletion strains, locus YKR001C, strain vps1, stronger effect = lower value 1.04 | S. cerevisiae deletion strains, locus YLR039C, strain RIC1, stronger effect = lower value 1.11 | S. cerevisiae deletion strains, locus YLR058C, strain SHM2, stronger effect = lower value 1.02 | S. cerevisiae deletion strains, locus YLR102C, strain apc9, stronger effect = lower value 1.01 | S. cerevisiae deletion strains, locus YLR268W, strain sec22, stronger effect = lower value 0.997 | S. cerevisiae deletion strains, locus YLR342W, strain FKS1 (second series), stronger effect = lower value 1.04 | S. cerevisiae deletion strains, locus YLR371W, strain rom2, stronger effect = lower value 1.03 | S. cerevisiae deletion strains, locus YLR418C, strain cdc73, stronger effect = lower value 1.08 | S. cerevisiae deletion strains, locus YML016C, strain PPZ1, stronger effect = lower value 1 | S. cerevisiae deletion strains, locus YML032C, strain rad52, stronger effect = lower value 1.01 | S. cerevisiae deletion strains, locus YML124C, strain tub3, stronger effect = lower value 1 | S. cerevisiae deletion strains, locus YMR078C, strain ctf18, stronger effect = lower value 1.02 | S. cerevisiae deletion strains, locus YMR223W, strain ubp8, stronger effect = lower value 1.02 | S. cerevisiae deletion strains, locus YMR263W, strain SAP30, stronger effect = lower value 1 | S. cerevisiae deletion strains, locus YMR307W, strain GAS1, stronger effect = lower value 1.13 | S. cerevisiae deletion strains, locus YNL067W, strain RPL9B, stronger effect = lower value 1.01 | S. cerevisiae deletion strains, locus YNL153C, strain GIM3, stronger effect = lower value 1.06 | S. cerevisiae deletion strains, locus YNL233W, strain BNI4, stronger effect = lower value 1.04 | S. cerevisiae deletion strains, locus YNL250W, strain rad50, stronger effect = lower value 1.05 | S. cerevisiae deletion strains, locus YNL271C, strain bni1, stronger effect = lower value 1.01 | S. cerevisiae deletion strains, locus YNL298W, strain CLA4, stronger effect = lower value 1.02 | S. cerevisiae deletion strains, locus YNL307C, strain MCK1, stronger effect = lower value 1.01 | S. cerevisiae deletion strains, locus YNR052C, strain pop2, stronger effect = lower value 1.03 | S. cerevisiae deletion strains, locus YOL006C, strain TOP1, stronger effect = lower value 1.06 | S. cerevisiae deletion strains, locus YOL012C, strain htz1 0.808 | S. cerevisiae deletion strains, locus YOL147C, strain pex11, stronger effect = lower value 1 | S. cerevisiae deletion strains, locus YOR061W, strain CKA2, stronger effect = lower value 1.01 | S. cerevisiae deletion strains, locus YOR069W, strain VPS5, stronger effect = lower value 1.01 | S. cerevisiae deletion strains, locus YOR136W, strain idh2, stronger effect = lower value 1.02 | S. cerevisiae deletion strains, locus YOR144C, strain elg1, stronger effect = lower value 1.01 | S. cerevisiae deletion strains, locus YOR184W, strain ser1, stronger effect = lower value 0.971 | S. cerevisiae deletion strains, locus YOR316C, strain cot1, stronger effect = lower value 1.01 | S. cerevisiae deletion strains, locus YPL241C, strain CIN2, stronger effect = lower value 0.99 | S. cerevisiae deletion strains, locus YPR119W, strain clb2, stronger effect = lower value 1.02 | S. cerevisiae deletion strains, locus YPR141C, strain kar3, stronger effect = lower value 1.01 | S. cerevisiae deletion strains, locus YPR163C, strain tif3, stronger effect = lower value 1.03 | S. cerevisiae deletion strains, locus YPR167C, strain met16, stronger effect = lower value 1.04 | S. cerevisiae deletion strains, strain wtn01, stronger effect = lower value 1 | S. cerevisiae strains, strain wild type, stronger effect = lower value 1.03
